# Screens as filed in PubChem BioAssay.
# Compounds with a hit are over-represented: about 2.9% of the library has one in this group of screens.
# SNCA expr inh – reduces expression of the alpha-synuclein gene; HEK-293 SNCA-luciferase knock-in, luminescence, 24 h; Potency, µM (doses to about 57.2 µM), actives largely listed as inhibitors; 140,000 compounds, 0.17% hits; AID 1671194; note: nearly all actives have a fitted effect of over 45% in size
# IP6K1 inhibitor – inhibitors of human IP6K1. IP6K1 kinase, ADP-Glo luminescence, 2 h; active compounds read low. activity change, % (series mostly up to about 58 µM). 140,000 compounds, 0.81% hits. Q92551. AID 1645851; in the data active = activity change below about -25%
#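 ADP-Glo luminescence measures ADP made by human IP6K1 during a 2 h RT reaction with ATP/IP6 (mix at 1.3 mM/130 uM); top library doses 57.5 and 19.1 uM final.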
# KDM5B inh – blocks human KDM5B histone demethylase activity. Q9UGL1. KDM5B demethylase, FDH-coupled NADH fluorescence (FDH is formaldehyde dehydrogenase). Potency, µM (top dose mostly 57.7 µM), actives largely listed as inhibitors. 220,000 compounds, 2.6% hits. AID 1347165; note: nearly all actives have a fitted effect of over 70% in size
#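 Here, H3K4me3 peptide (12.5 µM in substrate mix) is demethylated by KDM5BΔAP, 200 nM final, after 10 min compound exposure. Formaldehyde product is coupled through FDH (0.25 U/mL in mix) to NADH fluorescence; 30-min ΔRFU feeds dose-response curves.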
# HEK293 viab – cell viability loss counter-screen; HEK-293-SNCA-luc viability, GF-AFC fluorescence, 24 h; 150,000 compounds, 0.12% hits; AID 1671193; Potency, µM (highest dose often 57.1 µM), actives largely listed as cytotoxic; note: nearly all actives have a fitted effect of over 30% in size
#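 Cytotoxicity counterscreen: after 24 h compound treatment of genome-edited SNCA-luciferase HEK-293 cells, live-cell protease substrate GF-AFC read by fluorescence after 30 min; activity scaled between DMSO (0%) and medium-only (-100%), curves Hill-fitted.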
# Hits are given with their value; 0 = inactive; ? = inconclusive; - = no result given; ! = not active in a repeat; [ ] = dose if it differs, or a comment. Unless noted, calls come from the whole dose curve; as a rule, active = well fitted curve in the direction sought with a large enough effect; inconclusive = small, poorly fitted or top-dose-only effect, or another doubt; inactive = no such curve, though single readings can be large; an effect the other way counts as inactive or inconclusive.
SMILES,SNCA expr inh,IP6K1 inhibitor,KDM5B inh,HEK293 viab
COc1cccc(C(=O)OCC(=O)N2c3ccccc3Sc3ccccc32)c1OC,-,-,0,-
C1CCC(c2nc(CCOCC3CCCC3)no2)NC1 (centres undefined),0,0,28.2µM,0
O=S(=O)(c1ccccc1Br)N1CCCC1c1nnc2ccccn12 (centres undefined),-,-,0,-
O=C1[C@@H]2C[C@@H](CN2Cc2ccccc2)Oc2ccccc2N1CC1CC1,0,0,0,0
O=C(Cc1cccc(Cl)c1)NC1CCN(c2nccc(Nc3ccccc3F)n2)CC1,0,0,-,0[12.5 µM]
COc1nccnc1NC1CCN(C(=O)COc2ccc(C)cc2)CC1,0,0,28µM,0
CC(NC(=O)c1ccc(-c2nnc3ccc(NC(=O)C4CCC4)cn23)cc1)c1cccs1 (centres undefined),0,0,28µM,0
COc1ccc(OC)c(CN2CCCn3nc(C)c(-c4ccccc4C(C)C)c32)c1,?,0,?,0
CCN(CC)c1cc(CCC(=O)NCCOC)ccn1,0,0,17.8µM,0
COc1ccc(C(=O)N2CCCN(c3cc(-c4ccccc4)[nH]n3)CC2)cc1F,?,0,0,0
CC1(COc2ccccc2)COc2ccc(C(=O)Nc3ccc4[nH]ccc4c3)cc2N1 (centres undefined),0,0,?,0
CCC1Oc2ccc(NC(=O)c3ccccc3OC(C)=O)cc2CN(Cc2ccccc2F)C1=O (centres undefined),0,0,25.1µM,0
O[C@@H]1C[C@@H](c2nnc3n2CCN(Cc2ccc(F)cc2F)C3)N(Cc2ccccc2)C1,0,0,0,0[12.5 µM]
CCC(=O)Nc1cc(C(=O)NCC(C)C)c2ccc(C)nc2c1,0,0,22µM,0
C=CCn1c(=O)c2cnc(Nc3ccc(N4CCN(C)CC4)cc3)nc2n1-c1cccc(C(C)(C)O)n1,0.48µM,0,-,?
CNC(=O)c1noc(CNC(=O)C(c2cccc(F)c2)N(C)C)n1 (centres undefined),0,0,0,0
CN(C)CCCOc1ccc(-c2cnc(N)cn2)cn1,0,0,32µM,0
CNC(=O)c1cccn2nccc12,0,0,32µM,0
Cc1ccccc1N1CCN(C(=O)c2noc(-c3ccc[nH]c3=O)n2)CC1,0,0,28µM,0
O=C(NC1CCOCC1)c1cc(-c2ccccc2F)cc2c1OCCN2Cc1cccnc1,0,0,22µM,0
O=C(CCC1CCCN(S(=O)(=O)c2ccccc2F)C1)NCCN1CCOCC1 (centres undefined),0,0,20µM,0
CC(C)C[C@@H]1N[C@H](C(=O)NCc2cccs2)Cc2cn(CC3CC3)c3cccc1c23,0,0,?,0
N#CC1(c2ccc(NC(=O)Cc3ccc(Cl)cc3)cc2)CCCC1,-,-,0,-
Cc1noc(-c2ccc3c(c2)OCO3)c1C(=O)NC(C)CCc1ccccc1 (centres undefined),0,0,28.2µM,0
CCNC(=O)N1CCc2c(sc3ncnc(NCC)c23)C1,0,0,31.6µM,0
SMILES,SNCA expr inh,IP6K1 inhibitor,KDM5B inh,HEK293 viab
CC1CCN(C(=O)CCC[C@H]2NC[C@@H]3C[C@H]2CN(Cc2ccccc2)C3)CC1,0,0,7.94µM,0
CC1(COc2ccccc2)COc2ccc(C(=O)Nc3ccccc3)cc2N1 (centres undefined),0,0,?,0
COc1ccc(-c2ccnc3nc(C(C)C)nn23)c(F)c1,0,0,0,0
CC(=O)NC(CSc1cc(C)nc2ccc(Br)cc12)C(=O)O (centres undefined),-,-,0,-
CCCn1c(C)cnc1CC1CCN(C(=O)c2c(C)noc2C)CC1,0,0,0,0
O=C(CCC1CCN(S(=O)(=O)c2ccccc2F)CC1)NC1CCS(=O)(=O)C1 (centres undefined),0,0,0,0
CCN(CC)c1cc(CCC(=O)NCCN2CCCCCC2)ccn1,0,0,28.2µM,0
CCOc1ccc(NC(=O)CN(c2ccc(CC)cc2)S(=O)(=O)c2ccccc2)cc1,-,-,0,-
Cc1nccn1CC(=O)N1CCCn2cc(-c3cccc(C#N)c3)nc21,0,0,?,0
CN(c1ccccc1)S(=O)(=O)c1ccc(NC(=O)C2CC2)cc1,-,-,0,-
CN(CCc1ccccn1)c1ccc(-c2nc(COc3ccccc3)no2)cn1,0,0,28µM,0
